Results on 102 compounds are retold here after PubChem BioAssay AID1946 (Johns Hopkins Ion Channel Center, 2009).

Among all 2,400 compounds or so, about 180 (7.5%) were called active.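 Rule for the calls: active = readout below zero, meaning a drop past 3 SD under the dofetilide-free negative control mean; inactive = the rest.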 Many of the other results were omitted from the sample, so actives are more common in it than they were.

The target in the assay is Potassium voltage-gated channel subfamily KQT member 2 (Rattus norvegicus) (UniProt O88943). Description: rat KCNQ2 channel inhibition by compounds alone, confirmation, counter-screen for hERG block protector project, cell-based, CHO, FluxOR thallium flux (AID 1946). To be noted: CHO-KCNQ2 cells, FluxOR thallium flux fluorescence; at 10 µM; hits give low values; zero marks the 3-SD hit cutoff.
Potassium voltage-gated channel subfamily KQT member 2 (Rattus norvegicus), sequence (O88943 whole entry, looked up): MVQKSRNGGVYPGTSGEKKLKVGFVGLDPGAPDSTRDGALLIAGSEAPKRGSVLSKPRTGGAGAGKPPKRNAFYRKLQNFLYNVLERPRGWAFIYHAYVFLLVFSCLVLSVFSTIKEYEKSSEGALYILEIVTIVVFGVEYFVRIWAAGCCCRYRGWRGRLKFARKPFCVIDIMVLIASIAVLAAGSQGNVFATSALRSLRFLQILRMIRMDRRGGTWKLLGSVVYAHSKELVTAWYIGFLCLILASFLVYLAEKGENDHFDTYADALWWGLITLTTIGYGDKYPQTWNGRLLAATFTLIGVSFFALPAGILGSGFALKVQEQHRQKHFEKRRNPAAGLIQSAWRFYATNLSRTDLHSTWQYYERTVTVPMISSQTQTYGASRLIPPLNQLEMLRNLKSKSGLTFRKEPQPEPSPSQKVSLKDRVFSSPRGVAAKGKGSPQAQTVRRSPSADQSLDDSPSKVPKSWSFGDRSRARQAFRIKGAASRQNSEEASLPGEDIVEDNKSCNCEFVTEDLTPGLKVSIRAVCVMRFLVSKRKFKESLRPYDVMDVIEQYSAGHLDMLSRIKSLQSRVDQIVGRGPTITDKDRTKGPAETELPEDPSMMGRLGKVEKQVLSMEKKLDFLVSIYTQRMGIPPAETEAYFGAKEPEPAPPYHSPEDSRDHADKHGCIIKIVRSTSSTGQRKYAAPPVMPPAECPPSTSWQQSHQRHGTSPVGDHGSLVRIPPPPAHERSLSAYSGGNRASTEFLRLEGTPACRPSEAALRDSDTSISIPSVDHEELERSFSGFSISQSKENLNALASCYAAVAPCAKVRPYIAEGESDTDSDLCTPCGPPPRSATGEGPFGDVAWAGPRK
Take `COc1ccc(NC(=O)CC23CC4CC(CC(C4)C2)C3)cn1`: the activity change vs negative control was 73.9% (inactive).
Under `Cc1ccc(NC(=O)CN2C(=O)S/C(=C/c3ccc(-c4cc(C(=O)O)ccc4C)o3)C2=O)cc1C` stands 4.8% (inactive); under `O=C(Nc1nnc(-c2ccc3c(c2)CCCC3)o1)C1COc2ccccc2O1` (configuration not stated), 28% (inactive).
With `C=CCN(c1ccc(C(=O)NC(C)C)cc1)S(C)(=O)=O`, the activity change vs negative control was -2.3% (active).
The result for `COc1ccc(COC(=O)C2CCN(S(=O)(=O)c3cccs3)CC2)cc1` reads 9.3% (inactive).
Under `COc1cc(/C=C/C(=O)O)ccc1OS(=O)(=O)c1cc(C)ccc1C` stands 13.1% (inactive); under `NC(=O)C1CCN(C(=O)c2cc3c(s2)CCCC3)CC1`, 41.4% (inactive).
The result for `COCC(=O)Nc1cc(C)cn(Cc2c(F)cccc2Cl)c1=O` reads -0.6% (active); that for `Cc1ccc(S(=O)(=O)N2CCOCC2)cc1NC(=O)CSc1nc2ccccc2c(=O)n1Cc1ccccc1`, 13.7% (inactive); that for `COc1cc2c(cc1OC)C(C)N(C(=S)NC(=O)c1ccccc1)CC2` (configuration not stated), 18.6% (inactive).
In the case of `O=C(NC(=S)N(CCc1ccccc1)CCc1ccccc1)c1ccco1`, the activity change vs negative control was 67.4% (inactive).
Under `CN(C(=O)CSc1ncnc2sc(-c3ccccc3)cc12)C1CCS(=O)(=O)C1` (configuration not stated) stands 94.7% (inactive); under `COc1cc(/C=C2/SC(=S)N(CC(=O)O)C2=O)ccc1OCC(=O)Nc1ccc(C)c(C)c1`, -3.8% (active); under `CCc1nnc(NC(=O)COc2ccc([N+](=O)[O-])cc2)s1`, 15.3% (inactive).
Under `CCOC(=O)C1CCN(S(=O)(=O)c2cccc3nonc23)CC1` stands 20.3% (inactive).
The result for `O=C(NCc1cccnc1)c1ccc(NS(=O)(=O)c2ccc(F)cc2)cc1` reads 17% (inactive).
In the case of `S=c1nc(C2CCCCC2)[nH]c2ccccc12`, the activity change vs negative control was 25.5% (inactive).
Under `N#Cc1ccc(-c2nc3ccc(Br)cc3c(=O)n2O)cc1` stands 40.3% (inactive); under `CC(C)(C)NC(=O)C(=O)NNC(=O)c1cccc(Br)c1`, 40% (inactive).
The result for `CC(=O)C1=C(O)C(=O)N(c2cccnc2)C1c1ccc(Cl)cc1` (configuration not stated) reads -2.8% (active).
The result for `O=c1c2ccc(Cl)cc2nc(-c2cccc(C(F)(F)F)c2)n1O` reads 141% (inactive); that for `Cc1ccccc1NC(=O)CN1C(=O)S/C(=C\c2ccc(-c3cccc(C(=O)O)c3C)o2)C1=O`, -1% (active); that for `CCNC(=S)Nc1nc2c(cc1C(=O)OCC)CCCC2`, 29.4% (inactive).
Take `Cc1csc(NC(=S)NC(=O)c2ccccc2)n1`: the activity change vs negative control is 36.6% (inactive).
As for `Cc1ccccc1C(=O)Nc1nc(=S)ss1`, the activity change vs negative control was 82.2% (inactive).
The result for `c1ccc2c(c1)c1ccccc1n1c(-c3ccc4c(c3)OCO4)nnc21` reads 11.9% (inactive).
Under `COc1ccc(C(=O)NNC(=O)C(=O)NC2CCCCC2)cc1` stands 20.2% (inactive); under `O=C(CSc1nnc(-c2ccncc2)o1)c1cccc([N+](=O)[O-])c1`, -7.8% (active).
On to `O=C(NC(=S)N1CCCc2ccccc21)c1ccc(Br)cc1`, for which the activity change vs negative control was 49.6% (inactive).
In the case of `O=C(CN1C(=O)S/C(=C\c2cccs2)C1=O)Nc1ccc(C(=O)O)c(O)c1`, the activity change vs negative control is 44.5% (inactive).
Under `O=C(NC(=S)N1CCN(c2nc(-c3ccccc3)cs2)CC1)c1cncc(Br)c1` stands 76.4% (inactive); under `CCOC(=O)N1CCN(c2c(-c3ccc(C)c(C)c3)c(=O)c2=O)CC1`, 20.5% (inactive); under `O=C(C1CC1)N1N=C(c2ccccc2)CC1(O)C(F)(F)C(F)(F)F` (configuration not stated), 7.3% (inactive).
For the compound `COc1ccccc1C(=O)NNC(=O)C(=O)NC1CCCCC1`, the activity change vs negative control was 71.2% (inactive).
The result for `C=CCn1c(=S)[nH]c2scc(-c3cccs3)c2c1=O` reads 121% (inactive); that for `Nc1nonc1-n1nnc(C(=O)N/N=C/c2cccc(Cl)c2Cl)c1CN1CCCC1`, 5.3% (inactive); that for `CCn1c(SCC(=O)NC(=O)NCc2ccco2)nc2sc(C)c(C)c2c1=O`, 43.3% (inactive).
Under `CC1CCN(C(=S)NC(=O)c2cccc([N+](=O)[O-])c2)CC1` stands 37.1% (inactive); under `O=[N+]([O-])c1ccc(S(=O)(=O)Nc2ccc(S(=O)(=O)N3CCCC3)cc2)cc1`, -0.3% (active).
The result for `O=C(NC(=S)Nc1cc(C(F)(F)F)ccc1Cl)c1ccccc1` reads 8.2% (inactive).
In the case of `O=[N+]([O-])c1ccc(-c2ccc(/C=N/n3cnnc3)o2)c(Br)c1`, the activity change vs negative control is 3.2% (inactive).
Consider `S=c1nc[nH]c2c1sc1nc(N3CCOCC3)c3c(c12)CCCC3`, for which the activity change vs negative control was 74.9% (inactive).
As to `C/C(=N\NC(=O)c1cc2ccccc2cc1O)c1ccc(C)o1`, the activity change vs negative control is 53.8% (inactive).
The result for `C=CCSc1nc2sc3c(c2c(=O)n1CC)CCc1ccccc1-3` reads 35% (inactive).
Under `CC(C)(C)c1ccc(C(=O)CC(=O)c2cc(Cl)ccc2O)cc1` stands 9.8% (inactive).
For the compound `Cc1cccc2nc(-c3cccnc3)c(NCCC(C)C)n12`, the activity change vs negative control is -23.5% (active).
The result for `O=C(NC(=S)Nc1cccnc1)c1cc2ccccc2o1` reads 31.9% (inactive); that for `CC(C)N(Cc1ccccc1)C(=S)NC(=O)C1(C)CC1(Cl)Cl` (configuration not stated), 53.8% (inactive).
With `CCOC(=O)C(=CNc1cc(C)nn1C(C)(C)C)C(=O)OCC`, the activity change vs negative control is 13% (inactive).
The result for `O=C(COc1ccc2c3c(c(=O)oc2c1)CCC3)N[C@@H](Cc1ccccc1)C(=O)O` reads 31.1% (inactive).
As to `CC1=NN(c2nc(-c3ccccc3)cs2)C(=O)C1N=Nc1ccccc1` (configuration not stated), the activity change vs negative control was -5% (active).
Under `Cc1ccc(CNC(=O)c2ccc(CNc3c(N4CCCC4)c(=O)c3=O)cc2)cc1` stands -1.7% (active); under `CC12CCC(C(=O)NCc3ccc4c(c3)OCO4)(CC1=O)C2(C)C` (configuration not stated), 9.1% (inactive); under `COc1ccccc1C(=O)NNC(=O)C(=O)NC(C)(C)C`, 31.3% (inactive).
The result for `O=C(Nc1nc(-c2ccccc2)c(-c2ccccc2)o1)c1ccc(F)cc1` reads 40.3% (inactive).
The result for `CC(C)N1CC(C(=O)Nc2ccc(Cl)c(Cl)c2)CC1=O` (configuration not stated) reads -0.8% (active); that for `Cc1ccc(C(=O)O)cc1-c1ccc(/C=C2\SC(=O)N(CC(=O)Nc3ccccc3)C2=O)o1`, 1.7% (inactive).
On to `CC1Cc2ccccc2N1C(=S)NC(=O)c1cccc(Br)c1` (configuration not stated), for which the activity change vs negative control is 143% (inactive).
In the case of `CCCn1c(SCN2C(=O)c3ccccc3C2=O)nc2cc(Cl)ccc2c1=O`, the activity change vs negative control is 50.5% (inactive).
The result for `Cc1ccc(Nc2cc(C)nn2-c2nc(C)cc(=O)[nH]2)cc1` reads 83.1% (inactive).
The result for `Cn1cnnc1SCC(=O)NCc1ccccc1` reads -1.1% (active); that for `Cc1c(C)c2ccc(OCC(=O)N[C@@H](Cc3ccccc3)C(=O)O)cc2oc1=O`, 11.8% (inactive).
In the case of `Cc1ccc(C(=O)CC(=O)c2cccc(F)c2)c(O)c1`, the activity change vs negative control was 7.2% (inactive).
The result for `Cc1ccccc1C(=O)c1cn[nH]c1-c1ccccc1O` reads -4.7% (active); that for `CN(C)c1ccc(NC(=O)CCCc2ccccc2)cc1`, 29.6% (inactive); that for `Fc1ccc(NC(=S)Nc2nccs2)cc1`, 16.4% (inactive).
The result for `O=C(NC(=S)Nc1ccccc1Cl)c1ccco1` reads 32.3% (inactive).
The result for `C/C(=N\Nc1nc(C)c(C)s1)c1ccc([N+](=O)[O-])cc1` reads 31.5% (inactive); that for `CC(C)n1c(=S)[nH]c2scc(-c3cccs3)c2c1=O`, 119% (inactive); that for `O=C(CCc1ccccc1)Nc1nnc(-c2ccccn2)o1`, -2.9% (active).
Consider `COC(=O)c1c(NS(=O)(=O)Cc2ccccc2)sc2c1CCCC2`, for which the activity change vs negative control is 56.6% (inactive).
The result for `CCCN(CCC)C(=S)NC(=O)c1ccc(-c2ccccc2)cc1` reads 106% (inactive).
Under `C[n+]1ccccc1/C=C/c1ccc(C#N)cc1` stands 17.3% (inactive).
Under `C/C(=N\NC(=O)CSc1nc2ccccc2o1)c1ccc(O)cc1` stands -1.7% (active); under `CCOC(=O)C(=CNc1ccc(OC)cc1[N+](=O)[O-])C(=O)OCC`, 13.9% (inactive); under `C/C(=N\NC(N)=S)c1ccncc1`, 19.1% (inactive).
Turning to `COc1ccc(-c2nc(=S)c3ccc4ccccc4c3[nH]2)cc1`, the activity change vs negative control was 74.5% (inactive).
The result for `S=c1[nH]nc(-c2n[nH]c3c2CCC3)n1/N=C/C=C/c1ccccc1` reads -4.8% (active); that for `CCC1(C)Cc2c(sc3nc(SC)[nH]c(=S)c23)CO1` (configuration not stated), 131% (inactive); that for `CN(C(=S)NC(=O)c1ccc(Cl)cc1)C1CCCCC1`, 26.3% (inactive).
Under `O=C(CSc1cn(CC(=O)N2CCCC2)c2ccccc12)NCC1CCCO1` (configuration not stated) stands -4.5% (active); under `Cc1cccc(N2CCN(C(=O)CNC(=O)c3cccc([N+](=O)[O-])c3)CC2)c1C`, 1.9% (inactive); under `O=C(NC(=S)Nc1cccc(Cl)c1N1CCCCC1)c1cccs1`, 1.9% (inactive).
Under `Cc1nnc(SCC(=O)Nc2nccs2)n1N` stands 10.1% (inactive).
Turning to `Cc1ccc(OCc2ccoc2C(=O)O)cc1C`, the activity change vs negative control is 45.7% (inactive).
The result for `Cc1ccc(-n2ncc3c(SCC(=O)NNC(=O)c4ccco4)ncnc32)cc1` reads 35.7% (inactive); that for `Cn1c(O)c(N=NC(=S)Nc2ccccc2F)c2cc(S(=O)(=O)N3CCOCC3)ccc21`, 4% (inactive); that for `O=C(Nc1ccc(-c2csc(Nc3cccc(C(F)(F)F)c3)n2)cc1)c1ccccc1`, -0.8% (active).
On to `O=C(Nc1ccsc1C(=O)O)c1ccccc1Cl`, for which the activity change vs negative control was 14.8% (inactive).
Consider `Cc1ccc(C(=C2C3C=CC2C2C(=O)NC(=O)C32)c2ccc(C)cc2)cc1` (configuration not stated), for which the activity change vs negative control is -2.6% (active).
Under `CCn1c(=S)[nH]c2sc3c(c2c1=O)CCCCC3` stands 126% (inactive).
Turning to `CCN1C(=O)/C(=C/c2ccc(C)s2)NC1=S`, the activity change vs negative control was 65.6% (inactive).
The result for `CSC(=S)N/N=C(\C)c1ccccc1` reads 64.1% (inactive); that for `CN(C)CCCN=C(NO)c1ccc(Cl)cc1Cl`, 6.6% (inactive).
In the case of `CC(NC(=O)c1ccncc1)C(C)(C)C` (configuration not stated), the activity change vs negative control was 32.4% (inactive).
The result for `CCn1ncc(Cl)c1C(=O)NC(=S)Nc1ccccc1Br` reads 51.3% (inactive); that for `CC1=NN(C(=O)c2ccc(Cl)cc2)C(O)(c2ccccc2)C1` (configuration not stated), 16% (inactive); that for `CC(C)NC(=O)Nc1n[nH]c(Nc2ccc(Cl)cc2)n1`, 34.6% (inactive).
Under `CC1=CC(=O)C(C(C)C)=CC1=NC(=O)c1ccc(C)cc1` stands -1% (active).
Under `COc1cc(/C=C2/C(=O)NN(c3ccc(Cl)c(Cl)c3)C2=O)cc([N+](=O)[O-])c1O` stands 10.8% (inactive).
`COc1cc(-c2nnc(SCC(=O)O)n2-c2ccccc2)cc(OC)c1OC`: the activity change vs negative control is 0.6% (inactive).
The result for `CCOc1ccc(-c2cccc(NC(=O)c3ccc(Br)o3)c2)nn1` reads -8.6% (active).
